For 40 compounds, Potency results are on record in PubChem BioAssay AID624335 (National Center for Advancing Translational Sciences (NCATS), 2012).

The structures appear in SMILES notation. Calls of active or inactive are those of the source. The call rests on the fitted dose curve; in most records, active means well fitted curve in the direction sought with a large enough effect; inactive means flat fitted curve, though single readings scatter.

A short description of the assay: Quantitative high throughput screen for delayed death inhibitors of the malarial parasite plastid: Hit Validation with 3D7 at 96 hr using Flow Cytometry. Conditions: P. falciparum 3D7 in erythrocytes, SYBR/MitoTracker flow cytometry. From the text: The goal of this screen is to discover new antimalarial compounds that act by inhibiting the development of the apicoplast organelle in the malarial parasite Plasmodium falciparum. Some antibiotics, such as azithromycin and tetracycline, are known to interfere with the apicoplast translational machinery, and have a potent antimalarial effect. […] We developed a cell-based quantitative high throughput screen that leverages this "delayed death" phenotype to enrich for compounds that target the apicoplast. To detect small molecules that cause the delayed death phenotype, erythrocytes infected with firefly luciferase-expressing parasites were incubated with compounds for either one or two generations, corresponding to 48 and 96 hours, respectively. Growth inhibition was detected by a decrease in luciferase activity. Compounds that inhibited parasite growth in the second generation at least five-fold more potently than in the first generation were defined as delayed death inducing. These compounds were selected for confirmatory screening using a flow cytometry based assay. This hit validation assay used the 3D7 cell line and measured at 96 hours. NIH Molecular Libraries Probe Production Network [MLPCN] NIH Chemical Genomics Center [NCGC] MLPCN Grant: R21 NS059500 Assay Provider: David Fidock and Eric Ekland, Columbia University
Test compounds were diluted in 20 microliters of complete media (RPMI 1640 with 0.5% w/v Albumax (GIBCO), 24 mM sodium bicarbonate (Sigma) and 10 ug/mL gentamycin (Gibco)) in clear 384-well plates (Greiner). All liquid handling was conducted using a Bio Tek Precision 2000 pipetting system. Twenty microliters of infected erythrocytes, 0.2% parasitemia (for 48 hour time points) or 0.1% parasitemia (for 96 hour time points) were added to the compound dilutions (1% hematocrit, final concentration; 40 microliters, total culture volume). The assay plates were incubated for 48 hours, or 96 hours, at 37 masculine C in a humidified chamber (Billups- Rothenberg, Del Mar, CA, USA), gassed with 5%CO2/5%O2/ 90%N2. After two generations (96hours), 5 microliters of culture were harvested and transferred to a second 384 well plate for fluorescent staining. Samples were stained with 30 microliters of 2 x SYBR Green I (Invitrogen) and 150nM MitoTracker Deep Red (Invitrogen) diluted in 0.9% NaCl, 0.2% dextrose (Baxter) supplemented with 2.5% Fetal Calf Serum (Gibco) (saline/FCS). Mature erythrocytes lack nuclei and mitochondria, therefore only parasitized erythrocytes retain the SYBR Green I and MitoTracker Deep Red. After 30 minutes at 37 masculine C, the stained cells were diluted in an additional 60 microliters of saline/FCS. The samples were harvested directly from the 384 well plate using a Hypercyt High Capacity Flow Platform (Intellicyt) paired with a C6 Flow Cytometer (Accuri). The flow cytometry files were analyzed using FlowJo software (FlowJo).
For `COc1ccc(C(=O)N2CCN(S(=O)(=O)c3ccc(C)cc3C)CC2)cc1OC`, the Potency was 45.8 µM (active).

As for `CCc1nc(SCC(=O)Nc2ccc(N(C)C)cc2)n[nH]1`, the Potency is 23.9 µM (active).

With `Clc1ccc(-c2c[n+](Cc3ccc(Cl)cc3Cl)c3n2CCCCC3)cc1`, the Potency is 0.366 µM (active).

`CC(=O)NC[C@@H]1CN(c2ccc(N3CCOCC3)c(F)c2)C(=O)O1`: the Potency was 22.2 µM (active).

For `CCN(CC)C(=O)COc1coc(CN2CCN(c3cccc(Cl)c3)CC2)cc1=O`, the Potency was 17.2 µM (active).

Regarding `CCCCOc1ccc(N2C(N)=NC(N)=NC23CCCCC3)cc1`, the Potency was 15.8 µM (active).

With `COc1cc(C(C)=O)ccc1OCC(O)CN1CCN(c2cc(C)cc(C)c2)CC1` (stereo not given), the Potency was 13.9 µM (active).

With `COc1cccc(CN2CCN(c3nc4nonc4nc3N3CCCCC3)CC2=O)c1`, the Potency is 1 µM (active).

Consider `COc1ccc(NC(=S)N2CCC(Cc3ccccc3)CC2)cc1OC`, for which the Potency was 26.6 µM (active).

For the compound `CC(C)C(=O)NCCSc1c[nH]c2ccccc12`, the Potency was 16.6 µM (active).

`COc1ccc2cc3cc(C(=O)Nc4ccc5c(c4)OCO5)oc3nc2c1`: the Potency was 11.9 µM (active).

Consider `CCOC(=O)c1ccc2c(c1)n(CC)c(/C=C/N(C)c1ccccc1)[n+]2CC`, for which the Potency was 0.209 µM (active).

Turning to `O=C(CNC(=O)C1CCCCC1)OC(C(=O)c1ccccc1)c1ccccc1` (stereo not given), the Potency is 31.7 µM (active).

Turning to `CCCCN(CCCNC(=O)c1ccc(CS(=O)(=O)c2ccc(OC)cc2)o1)Cc1ccccc1`, the Potency is 4.01 µM (active).

With `CCOc1ccc(NC(=O)C[n+]2ccc(N(C)C)cc2)cc1`, the Potency is 0.135 µM (active).

With `Cc1sc2nc[nH]c(=O)c2c1-c1ccc(Cl)cc1`, the Potency is 13.8 µM (active).

In the case of `COc1ccc2c(ccc[n+]2CC(=O)c2ccccc2)c1`, the Potency was 2.22 µM (active).

Consider `COc1ccccc1N1CCN(CCC(=O)Nc2ccc(F)cc2)CC1`, for which the Potency is 15.7 µM (active).

`CO[C@@H]1[C@@H](OC2OC(C)C(OC3CC(C)(O)C(OC(=O)CC(C)C)C(C)O3)C(N(C)C)C2O)[C@@H](CC=O)C[C@@H](C)C(=O)/C=C\C2O[C@H]2C[C@@H](C)OC(=O)C[C@H]1OC(C)=O` (stereo not given in full): the Potency is 0.178 µM (active).

Turning to `CN(C)c1ccc(CN(C(=O)c2ccccc2Br)C2CCS(=O)(=O)C2)cc1` (stereo not given), the Potency is 18.2 µM (active).

For the compound `CCC(=O)OC1C(N(C)C)CC(C)O[C@H]1O[C@H]1[C@H](C)[C@@H](O[C@H]2CC(OC)[C@@H](O)C(C)O2)[C@H](C)C(=O)O[C@@H](CC)[C@](C)(O)[C@@H](O)[C@H](C)C(=O)[C@@H](C)C[C@]1(C)O` (stereo not given in full), the Potency was 11.4 µM (active).

`Cc1c(F)c(N2CCNC(C)C2)cc2c1c(=O)c(C(=O)O)cn2C1CC1` (stereo not given): the Potency was 0.651 µM (active).

As to `O=C(Nc1ccccc1N1CCOCC1)c1cccc(S(=O)(=O)N2CCOCC2)c1`, the Potency was 11 µM (active).

For the compound `O=C(CSc1ccc(-c2cccnc2)nn1)Nc1ccccc1C(F)(F)F`, the Potency is 4.65 µM (active).

Consider `O=C(c1ccc([N+](=O)[O-])cc1)n1nc(-c2ccccc2)nc1NCc1ccc(F)cc1`, for which the Potency is 19.3 µM (active).

With `Cc1ccc(-n2c(-c3ccc(Cl)cc3)c[n+]3c2CCC3)cc1`, the Potency was 0.15 µM (active).

As for `Cc1ccc(CN2CCC(n3nccc3NC(=O)c3ccccc3C)CC2)o1`, the Potency is 20.7 µM (active).

As for `CCOc1ccc(S(=O)(=O)Nc2cc(S(=O)(=O)N(CC)CC)ccc2N2CCCC2)cc1`, the Potency was 6.38 µM (active).

As to `N#Cc1cccc(NC(=O)Cn2c3[n+](c4ccc(C(F)(F)F)cc42)CCCCC3)c1`, the Potency is 0.96 µM (active).

In the case of `c1csc(CNc2ncnc3nc[nH]c23)c1`, the Potency is 23.4 µM (active).

Turning to `Cc1ccc(S(=O)(=O)Nc2ccc(C(=O)Nc3ccncc3)cc2)cc1`, the Potency is 13.9 µM (active).

For `CCCc1c(CC)c(=N)c2ccccc2n1C`, the Potency is 0.198 µM (active).

As for `COc1ccc(CNC(=O)C2CCC(CNS(=O)(=O)c3cccc4cccnc34)CC2)cc1` (stereo not given), the Potency is 16.5 µM (active).

`COCCNC(=O)c1cccc(OC2CCN(Cc3cccc(SC)c3)CC2)c1`: the Potency is 5.37 µM (active).

Turning to `CC1=Nc2cc(C(=O)N3CCCC3)ccc2Sc2ccc(C)cc21`, the Potency was 18 µM (active).

On to `CCCCN(CCCNC(=O)C1CCN(C(=O)c2cc3sccc3n2C)CC1)Cc1ccccc1`, for which the Potency was 0.617 µM (active).

Take `Brc1cccc(OCCCCN2CCCCC2)c1`: the Potency was 22.7 µM (active).

Turning to `COc1ccc(Nc2nnc(-c3ccc(C)cc3)c3ccccc23)cc1C(=O)N1CCCCC1`, the Potency is 20 µM (active).

With `O=C(NCc1cccnc1)c1ccc(NS(=O)(=O)c2ccccc2)cc1`, the Potency was 21.4 µM (active).

Consider `CCCc1cc(=O)oc2cc(OC(C)C(=O)NCc3ccccn3)c(Cl)cc12` (stereo not given), for which the Potency is 3.22 µM (active).
